In PubChem BioAssay:
“And” between values parts separate entries of the source, which are not always exact repeats. Equal values may be shown once. Records with an inconclusive call do not appear. More than one record can exist for a structure, and the calls need not agree. The source made the active and inactive calls.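 Rule for the calls, unless noted: active = compounds whose cell count with miR-34 switched on is under 0.7 times the count with it off; inactive = the rest.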

assay: growth inhibition of DIPG cells – cell-based, MIPE4.0 library, CellTiter-Glo luminescence, qHTS (AID 1347066; cut-off not given, nearly all actives have AC50 up to about 30 µM;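 note: cells exposed to compound for 48 hours before readout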); settings: SU-DIPG-VI viability, CellTiter-Glo ATP luminescence

Row | Compound | outcome
1 | CN1[C@@H]2CCC[C@H]1CC(NC(=O)c1nn(C)c3ccccc13)C2 (stereo partly specified) | inactive
2 | CCN(CC)CC#CCOC(=O)C(O)(c1ccccc1)C1CCCCC1 (stereo unspecified) | inactive
3 | COc1nc(C)nc(Cl)c1NC1=NCCN1 | inactive
4 | CC(Cc1ccc(O)c(O)c1)(NN)C(=O)O (stereo unspecified) | inactive
5 | Cc1cc2c(s1)Nc1ccccc1N=C2N1CCN(C)CC1 | inactive

assay: JHH-DIPG-1 glioma cell viability, MIPE5.0 library, CellTiter-Glo luminescence, qHTS (AID 1347067; cut-off not given, nearly all actives have AC50 up to about 26 µM;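 note: cells exposed to compound for 48 hours before readout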); settings: JHH-DIPG-1 glioma viability, CellTiter-Glo ATP luminescence

Row | Compound | outcome | AC50
6 | O=C1CN2Cc3c(ccc(Cl)c3Cl)N=C2N1 | inactive | –
7 | O=c1[nH]c(=O)n(C2CCCO2)cc1F (stereo unspecified) | inactive | –
8 | CC(C)C[C@H](NC(=O)[C@@H](O)[C@H](N)Cc1ccccc1)C(=O)O | inactive | –
9 | C[C@@H](c1ncncc1F)[C@](O)(Cn1cncn1)c1ccc(F)cc1F | inactive | –
10 | CCOC(=O)c1ccc(OC(=O)CCCCCN=C(N)N)cc1 | inactive | –
11 | CC(C)NCC(O)c1ccc(NS(C)(=O)=O)cc1 (stereo unspecified) | inactive | –
12 | CC(=O)NC[C@H]1CN(c2ccc(N3CCOCC3)c(F)c2)C(=O)O1 | inactive | –
13 | O=C(c1ccc(OCCN2CCCCC2)cc1)c1c(-c2ccc(O)cc2)sc2cc(O)ccc12 | inactive | –
14 | CC[C@H]1OC(=O)[C@H](C)[C@@H](O[C@H]2C[C@@](C)(OC)[C@@H](O)[C@H](C)O2)[C@H](C)[C@@H](O[C@@H]2O[C@H](C)C[C@H](N(C)C)[C@H]2O)[C@](C)(O)C[C@@H](C)CN(C)[C@H](C)[C@@H](O)[C@]1(C)O | inactive | –
15 | CN1CC(=O)N2[C@H](c3ccc4c(c3)OCO4)c3[nH]c4ccccc4c3C[C@@H]2C1=O | inactive | –
16 | Cc1cnc(C(=O)NCCc2ccc(S(=O)(=O)NC(=O)NC3CCCCC3)cc2)cn1 | inactive | –
17 | C[C@H]1O[C@H](O[C@H]2[C@H](O)[C@@H](O)[C@@H](O[C@H]3[C@H](O)[C@@H](O)C(O)O[C@@H]3CO)O[C@@H]2CO)[C@H](O)[C@@H](O)[C@@H]1N[C@H]1C=C(CO)[C@@H](O)[C@H](O)[C@H]1O (stereo partly specified) | inactive | –
18 | COc1ccc2[nH]c(S(=O)Cc3ncc(C)c(OC)c3C)nc2c1 (stereo unspecified) | inactive | –
19 | CN1[C@@H]2CCC[C@H]1CC(NC(=O)c1nn(C)c3ccccc13)C2 (stereo partly specified) | inactive | –
20 | COc1c(N2C[C@@H]3CCCN[C@@H]3C2)c(F)cc2c(=O)c(C(=O)O)cn(C3CC3)c12 | inactive | –
21 | CC(Cc1ccc(O)c(O)c1)(NN)C(=O)O (stereo unspecified) | inactive | –
22 | Cc1cc2c(s1)Nc1ccccc1N=C2N1CCN(C)CC1 | – | 1180 nM (active)

assay: growth inhibition of DIPG cells – cell-based, MIPE5.0 library, qHTS (AID 1347068; cut-off not given, nearly all actives have IC50 up to about 30 µM); settings: SU-DIPG-XXV viability

Row | Compound | outcome
23 | O=C1CN2Cc3c(ccc(Cl)c3Cl)N=C2N1 | inactive
24 | O=c1[nH]c(=O)n(C2CCCO2)cc1F (stereo unspecified) | inactive
25 | CC(C)C[C@H](NC(=O)[C@@H](O)[C@H](N)Cc1ccccc1)C(=O)O | inactive
26 | C[C@@H](c1ncncc1F)[C@](O)(Cn1cncn1)c1ccc(F)cc1F | inactive
27 | CCOC(=O)c1ccc(OC(=O)CCCCCN=C(N)N)cc1 | inactive
28 | CC(C)NCC(O)c1ccc(NS(C)(=O)=O)cc1 (stereo unspecified) | inactive
29 | CC(=O)NC[C@H]1CN(c2ccc(N3CCOCC3)c(F)c2)C(=O)O1 | inactive
30 | CC[C@H]1OC(=O)[C@H](C)[C@@H](O[C@H]2C[C@@](C)(OC)[C@@H](O)[C@H](C)O2)[C@H](C)[C@@H](O[C@@H]2O[C@H](C)C[C@H](N(C)C)[C@H]2O)[C@](C)(O)C[C@@H](C)CN(C)[C@H](C)[C@@H](O)[C@]1(C)O | inactive
31 | CN1CC(=O)N2[C@H](c3ccc4c(c3)OCO4)c3[nH]c4ccccc4c3C[C@@H]2C1=O | inactive
32 | Cc1cnc(C(=O)NCCc2ccc(S(=O)(=O)NC(=O)NC3CCCCC3)cc2)cn1 | inactive
33 | C[C@H]1O[C@H](O[C@H]2[C@H](O)[C@@H](O)[C@@H](O[C@H]3[C@H](O)[C@@H](O)C(O)O[C@@H]3CO)O[C@@H]2CO)[C@H](O)[C@@H](O)[C@@H]1N[C@H]1C=C(CO)[C@@H](O)[C@H](O)[C@H]1O (stereo partly specified) | inactive
34 | COc1ccc2[nH]c(S(=O)Cc3ncc(C)c(OC)c3C)nc2c1 (stereo unspecified) | inactive
35 | CN1[C@@H]2CCC[C@H]1CC(NC(=O)c1nn(C)c3ccccc13)C2 (stereo partly specified) | inactive
36 | COc1c(N2C[C@@H]3CCCN[C@@H]3C2)c(F)cc2c(=O)c(C(=O)O)cn(C3CC3)c12 | inactive
37 | COc1nc(C)nc(Cl)c1NC1=NCCN1 | inactive
38 | Cc1cc2c(s1)Nc1ccccc1N=C2N1CCN(C)CC1 | inactive

assay: viability loss with induced miR-34 in A549 – imaging, A549 dox-inducible miR-34, nuclei and caspase counts, primary screen (AID 1347080); settings: A549 miR-34 inducible, Hoechst nuclei count, 48 h; stronger effect = lower value; cell number ratio, induced over uninduced

Row | Compound | fold change
39 | COC(=O)C[C@](O)(CCCC(C)(C)O)C(=O)O[C@@H]1C(OC)=C[C@]23CCCN2CCc2cc4c(cc2[C@H]13)OCO4 | 1.08 (inactive)
40 | CNCC[C@H](Oc1cccc2ccccc12)c1cccs1 | 0.93 (inactive)
41 | O=c1[nH]c(=O)n(C2CCCO2)cc1F (stereo unspecified) | 0.803 (inactive) and 0.835 (inactive) and 0.463 (active)
42 | CSc1nc2cc(Oc3cccc(Cl)c3Cl)c(Cl)cc2[nH]1 | 0.963 (inactive) and 0.988 (inactive)
43 | CN(C)CCc1c[nH]c2ccc(Cn3cncn3)cc12 | 0.991 (inactive) and 0.886 (inactive) and 0.916 (inactive)
44 | COc1ccc(C[C@H](C)NC[C@@H](O)c2ccc(O)c(NC=O)c2)cc1 | 0.975 (inactive)
45 | C[C@@H](c1ncncc1F)[C@](O)(Cn1cncn1)c1ccc(F)cc1F | 0.997 (inactive)
46 | CC(=O)NC[C@H]1CN(c2ccc(N3CCOCC3)c(F)c2)C(=O)O1 | 1.08 (inactive) and 0.926 (inactive)
47 | CC(CCCCC(=O)Nc1ccc(C(F)(F)F)cc1)NCCc1cnc[nH]1 (stereo unspecified) | 0.859 (inactive) and 0.909 (inactive)
48 | CN/C(=C\[N+](=O)[O-])NCCSCc1csc(CN(C)C)n1 | 0.871 (inactive)
49 | CNCC[C@@H](Oc1ccccc1C)c1ccccc1 | 0.908 (inactive)
50 | Cc1cccc(CCN2CCC(C(=O)c3ccc(NS(C)(=O)=O)cc3)CC2)n1 | 0.911 (inactive) and 0.937 (inactive) and 0.845 (inactive)
51 | CN(C)CCOc1ccc(/C(=C(/CCCl)c2ccccc2)c2ccccc2)cc1 | 0.93 (inactive) and 0.787 (inactive)
52 | CC(C)(S)C(N)C(=O)O (stereo unspecified) | 0.987 (inactive) and 0.932 (inactive)
53 | CC[C@H]1OC(=O)[C@H](C)[C@@H](O[C@H]2C[C@@](C)(OC)[C@@H](O)[C@H](C)O2)[C@H](C)[C@@H](O[C@@H]2O[C@H](C)C[C@H](N(C)C)[C@H]2O)[C@](C)(O)C[C@@H](C)CN(C)[C@H](C)[C@@H](O)[C@]1(C)O | 0.953 (inactive) and 0.891 (inactive)
54 | NCC(O)c1ccc(O)c(O)c1 (stereo unspecified) | 1.01 (inactive) and 0.975 (inactive)
55 | C/C(=C\C(=O)OCCCCCCCCC(=O)O)C[C@@H]1OC[C@H](C[C@@H]2O[C@H]2[C@@H](C)[C@H](C)O)[C@@H](O)[C@H]1O | 0.967 (inactive)
56 | C[C@H]1O[C@H](O[C@H]2[C@H](O)[C@@H](O)[C@@H](O[C@H]3[C@H](O)[C@@H](O)C(O)O[C@@H]3CO)O[C@@H]2CO)[C@H](O)[C@@H](O)[C@@H]1N[C@H]1C=C(CO)[C@@H](O)[C@H](O)[C@H]1O (stereo partly specified) | 0.866 (inactive)
57 | CCCCN1CCCC1CNC(=O)c1cc(C#N)c2ccccc2c1OC (stereo unspecified) | 0.818 (inactive) and 0.935 (inactive)
58 | COc1ccc2[nH]c(S(=O)Cc3ncc(C)c(OC)c3C)nc2c1 (stereo unspecified) | 1.06 (inactive) and 1.02 (inactive)
59 | CN1[C@@H]2CCC[C@H]1CC(NC(=O)c1nn(C)c3ccccc13)C2 (stereo partly specified) | 0.964 (inactive)
60 | COc1c(N2C[C@@H]3CCCN[C@@H]3C2)c(F)cc2c(=O)c(C(=O)O)cn(C3CC3)c12 | 0.953 (inactive)
61 | CC(Cc1ccc(O)c(O)c1)(NN)C(=O)O (stereo unspecified) | 0.911 (inactive) and 0.909 (inactive)
